Source: PubChem (National Center for Advancing Translational Sciences (NCATS))
Shown are actives, neighbours in structure and some others; about 6.9% of the full set was active somewhere.
KB-V1 cytotox: kills drug-selected multidrug resistant KB-V1 cells. 400,000 compounds, 3.4% hits. Potency, µM (highest dose often 46.1 µM), actives largely listed as cytotoxic. KB-V1 MDR cells viability, CellTiter-Glo, 72 h. AID 1347076; also: potency is read from the fitted curve at half-maximal effect; % is scaled to controls: 0 for no effect and ±100 for the full control effect; nearly all actives have a fitted effect of over 60% in size
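qHTS viability screen in drug-selected KB-V1 MDR cells: 72 h compound treatment at 37 degrees C, ATP luminescence end point.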
Giardia kill: Giardia lamblia killing; Giardia lamblia trophozoite viability; activity change, % at 7.66 µM, hits read low; 340,000 compounds, 0.15% hits; AID 540267; in the data active = activity change below about -80%; inconclusive = between about -30% and that limit;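 also: parasites exposed to compound for two days anaerobically before the ATP read; % is scaled to controls: 0 for no effect and ±100 for the full control effect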
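Luminescent ATP signal served as the viability read-out, measured 15-30 min after adding ATP detection reagent to trophozoites that had been incubated with compounds for 48 hrs at 37 deg C anaerobically at 100 cells/well.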
KB-3-1 tox: kills parental KB-3-1 adenocarcinoma cells; KB-3-1 viability, CellTiter-Glo ATP luminescence, 72 h; Potency, µM (series often up to 46.1 µM), most hits filed as cytotoxic; 400,000 compounds, 1.4% hits; AID 1347075; also: potency is read from the fitted curve at half-maximal effect; % is scaled to controls: 0 for no effect and ±100 for the full control effect; nearly all actives have a fitted effect of over 60% in size
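Using CellTiter-Glo luminescence, growth of non-resistant KB-3-1 adenocarcinoma cells is assessed 72 h after pin-tool compound addition at 37 °C. Normalized responses across the concentration series yield fitted curves.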
S-ASM inh: blocks human secretory acid sphingomyelinase. P17405. placental ASM, HMU-PC fluorogenic substrate, 60 min. Potency, µM (titrated, usually from 57.5 µM), for the others: top-dose activity change, negative = inhibition, usual class: inhibitors. 340,000 compounds, 0.006% hits. AID 504937; also: potency is read from the fitted curve at half-maximal effect
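Human placenta-derived ASM preincubated with compound 10 min at room temperature, then reacted with 9 uM (final) fluorogenic HMU-PC substrate for 60 min at 37 C. Stop solution raises pH to 10; fluorescence read at Ex 386/Em 447 nm.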
SW480 rereplic: DNA re-replication induction in SW480 cells. SW480 DNA re-replication, Hoechst DNA content imaging, 48 h. AID 624297. 340,000 compounds, 1.8% hits. Potency, µM (highest dose often 46.1 µM), for the others: at the highest dose re-replication activation, actives largely listed as activators; also: potency is read from the fitted curve at half-maximal effect; % of control where 0% means no effect; nearly all actives have a fitted effect of over 55% in size
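Treated cells incubate 48 hr (37 C, 5% CO2), are stained 40 min with Hoechst, and nuclear fluorescence is enumerated; a rise in nuclei with high DNA signal marks re-replication.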
MCF10A rerep: induces DNA re-replication in MCF 10a normal breast cells; MCF 10A DNA re-replication, Hoechst nuclear intensity, 48 h; 350,000 compounds, 2.9% hits; AID 624296; Potency, µM (top dose mostly 46.1 µM), for inactives: at the highest dose activity, positive = re-replication, most hits filed as activators; also: potency is read from the fitted curve at half-maximal effect; % of control where 0% means no effect; nearly all actives have a fitted effect of over 50% in size
Active calls of the source: *; i = inactive; ? = inconclusive; . = not tested or not shown; ! = a repeat was not active; [ ] = another dose, or the depositor's remark. Unless noted, calls follow the shape of the dose curve; as a rule, active = well fitted curve in the direction sought with a large enough effect; inconclusive = small, poorly fitted or top-dose-only effect, or another doubt; inactive = no such curve, though single readings can be large; an effect the other way counts as inactive or inconclusive.

SMILES	KB-V1 cytotox	Giardia kill	KB-3-1 tox	S-ASM inh	SW480 rereplic	MCF10A rerep
Cc1ccc(NC(=O)CN2C(=O)S/C(=C/c3ccc(-c4cc(C(=O)O)ccc4C)o3)C2=O)cc1C	i	0	i	73%	?	5.8µM*
CCc1ccc(C(=O)c2cn(CC(=O)NCCc3ccccc3)c3nc(C)ccc3c2=O)cc1	i	.	i	.	.	.
C=CCc1c(C)nc(C)nc1N/N=C/c1ccc([N+](=O)[O-])cc1	i	5	i	-10%	3%	-2%
CCOc1ccc(Oc2ccccc2NC(=O)CCc2nc3ccccc3c(=O)[nH]2)cc1	?	.	i	.	.	.
O=C(Nc1ncccc1O)c1ccc2c(c1)OCO2	i	-4	?	6%	-114%	2%
Cc1ccc([N+](=O)[O-])cc1-c1ccc(/C=N/NC(=O)c2cc3c(ccc4ccccc43)o2)o1	i	-17	i	-1%	-13%	-3%
NNC(=O)c1cc2c(s1)-c1cc(Cl)ccc1SC2	i	1	?	260%	29µM*	21µM*
Cc1ccc(NC(=O)CCNS(=O)(=O)c2ccccc2)cc1S(=O)(=O)N1CCOCC1	i	-9	i	0%	-4%	2%
CCCn1c(O)c(N=NC(=O)c2ccco2)c2ccccc21	2.6µM*	7	?	-2%	4%	14%
CC1Cc2nc(SCC(=O)N3CCc4ccccc43)n(C)c(=O)c2S1 (centres undefined)	2.6µM*	-15	i	0%	-4%	7%
Cn1c(=O)nc2n(Cc3ccccc3)c3cccc(Cl)c3cc-2c1=O	21µM*	8	i	155%	1%	2%
C[C@H]1CN([C@@H](C)CO)C(=O)Cc2cc(NC(=O)Cc3cn(C)c4ccccc34)ccc2O[C@@H]1CN(C)S(=O)(=O)c1cn(C)cn1	i	-12	i	0%	3.7µM*	-1%
O=C(Nc1cccc(Cl)c1)C1C2CCC3C(CCC21)C3(Cl)Cl (centres undefined)	21µM*	2	?	19%	7%	-7%
Cc1ccc(-n2c(SCC(N)=O)nc3c(c2=O)C2(CCCC2)Cc2ccccc2-3)cc1	10µM*	-8	?	-4%	0%	?
C[C@H]1CN([C@@H](C)CO)C(=O)Cc2cc(NC(=O)CCC(F)(F)F)ccc2O[C@H]1CN(C)C(=O)Nc1ccc(F)cc1	i	-13	i	-3%	3%	3%
CCCOc1ccc(C2C(C(=O)c3ccc(C)o3)=C(O)C(=O)N2Cc2ccco2)cc1 (centres undefined)	18µM*	-7	i	-7%	?	-2%
Cc1cccc(N2CCN(C(=O)c3ccc(S(=O)(=O)N(C)c4ccccc4)cc3)CC2)c1C	23µM*	-10	?	-1%	10µM*	5.2µM*
CCN(CC)C(=O)CSc1nnc(-c2cc3ccccc3cc2O)n1CC	2.9µM*	5	3.3µM*	14%	-1%	-1%
C[C@H](NC(=O)c1[nH]cnc1C(=O)Nc1ccccc1F)c1ccccc1	18µM*	.	?	.	.	.
O=C1CCC[C@@H]2[C@H](Cc3ccccc3)[C@@H](O)C[C@@H]3CCN1[C@@H]32	15µM*!	-10	?	6%	9%	-45%
O=C(Nc1ncccc1O)c1ccc2c(c1)OCCO2	?	12	4.1µM*	-2%	18%	11%
CC1(c2ccc3noc(-c4ccccc4)c3c2)OCCO1	i	-5	i	1%	0%	-2%
COc1ccc(C)cc1NC(=O)CCN1CCN(c2ccccc2)CC1	i	-10	i	2%	-5%	6%
O=C(N/N=C/c1ccccn1)c1ccccc1	i	7	i	0%	8%	?
COC(=O)c1cc2c(=O)n3ccccc3nc2n(Cc2cccnc2)c1=N	i	-7	i	221%	?	?
CCc1nc2nc(C)cc(Nc3cc(Cl)ccc3C)n2n1	i	.	i	.	.	.
NNC(=O)/C(=C\c1ccco1)NC(=O)c1ccco1	i	6	i	1%	?	21µM*
CC(C)CCN1C(=O)C2(OCCCO2)c2cc(Cl)ccc21	i	4	i	2%	7%[9.22 µM]	-6%
CC(C)OCCCN(C)C1CCN(S(=O)(=O)c2ccc(-c3cc(C(F)(F)F)no3)s2)CC1	9.2µM*	?	16µM*	-3%	15µM*	15%
CCCCOc1ccc(Cc2c(Cl)nc(SC)nc2N2CCOCC2)cc1	21µM*	8	i	-3%	4%	15%
